High-throughput results deposited in PubChem by The Scripps Research Institute Molecular Screening Center.
hcDAF12 agonist: activates DAF-12 receptor from parasite H. contortus; HEK293 hcDAF-12 lit1-tk-luc reporter, luminescence; 0% DMSO, 100% Δ7-dafachronic acid; activation, % at 6.8 µM; hit rate 1.4% among 370,000; AID 652067;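 active means activation above the mean of all tested compounds plus 3 SD, cut at about 5.5% in these data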
DAX1 inh-1: blocks DAX1 repression of SF-1 activated StAR promoter. hit rate 1.1% among 370,000. HEK293T StAR-luciferase reporter, SF-1/DAX-1 repression relief. inhibition, % at 6.8 µM. AID 652010;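 active means inhibition above the mean over all tested compounds plus 3 SD, cut at about 3.6% in these data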;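 further: higher inhibition means more luminescence from relief of DAX-1 repression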
ssDAF-12 act: activates DAF-12 receptor from parasite S. stercoralis; AID 652126; HEK293 ssDAF-12/GRIP1 lit1-tk-luc reporter, luminescence; % of 3 µM dafachronic acid response; hit rate 1% among 370,000; activation, % at 6.8 µM;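 active means activation above the mean over all tested compounds plus 3 SD, cut at about 0.9% in these data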
SMARCA2 activ: SMARCA2 function activation, primary screen; MG213 cells, MMTV-luciferase reporter, dexamethasone, overnight; activation, % at 9.1 µM; hit rate 1% among 370,000; in the data active means activation above about 7.8%
hgDAF12 agonist: activates the H. glycines DAF-12 receptor ligand-binding domain | HEK293 GAL4-hgDAF12 UAS-luciferase reporter, agonist luminescence; normalized to butyrate control | activation, % at 6.8 µM | hit rate 1.8% among 370,000 | AID 687014;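 active means activation above a cutoff set at the mean of all screened compounds plus 3 SD, cut at about 10% in these data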
DAX1 inh-2: inhibits human nuclear receptor DAX1. HEK293 Gal4-DAX1 luciferase reporter, luminescence. inhibition, % at 6.75 µM. hit rate 0.99% among 340,000;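 active means inhibition above the mean over all tested compounds plus 3 SD, cut at about 4.2% in these data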;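 further: inhibition shows as a rise in luminescence from relieved DAX1 repression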
Target sequence (P51843 207-470 limits assumed): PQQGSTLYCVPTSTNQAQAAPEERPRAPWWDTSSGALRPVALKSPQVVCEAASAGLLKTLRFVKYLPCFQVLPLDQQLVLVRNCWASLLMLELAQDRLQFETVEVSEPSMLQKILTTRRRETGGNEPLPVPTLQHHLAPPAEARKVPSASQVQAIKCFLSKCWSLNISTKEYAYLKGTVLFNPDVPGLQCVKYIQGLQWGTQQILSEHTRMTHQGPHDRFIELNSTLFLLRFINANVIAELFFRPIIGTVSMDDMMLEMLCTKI
LXRb hcDAF ctr: LXR-beta agonism as hcDAF-12 counter-screen; activation, % at 6.8 µM; 3,400 tested, under 10 active; shares compounds with hcDAF12 agonist; HEK293 Gal4-LXR tk-luc reporter, luminescence, 24 h; normalized: DMSO 0%, positive control 100%;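 active means mean percent activation of the reporter above a cutoff set as the average over tested compounds plus their standard deviation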
Target sequence (P55055 whole entry, looked up, the tested form may be a part): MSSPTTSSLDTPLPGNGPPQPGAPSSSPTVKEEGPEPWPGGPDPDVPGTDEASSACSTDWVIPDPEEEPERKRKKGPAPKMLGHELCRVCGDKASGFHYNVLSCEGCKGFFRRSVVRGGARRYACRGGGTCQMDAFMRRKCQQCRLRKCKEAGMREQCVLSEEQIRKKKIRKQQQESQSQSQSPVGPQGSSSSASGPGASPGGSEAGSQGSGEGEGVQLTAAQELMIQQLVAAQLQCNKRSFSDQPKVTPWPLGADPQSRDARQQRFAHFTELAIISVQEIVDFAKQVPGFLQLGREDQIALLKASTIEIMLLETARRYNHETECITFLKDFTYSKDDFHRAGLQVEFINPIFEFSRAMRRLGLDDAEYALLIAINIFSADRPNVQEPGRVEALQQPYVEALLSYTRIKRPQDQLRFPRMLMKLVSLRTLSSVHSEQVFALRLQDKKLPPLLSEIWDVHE
hcDAF12 ag: confirmation of H. contortus DAF-12 agonists. shares compounds with hcDAF12 agonist. HEK293 hcDAF-12 lit1-tk-luc reporter, luminescence; % of Δ7-dafachronic acid response. activation, % at 6.8 µM. hit rate 61% among 3,400;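 active means mean activation across triplicate tests above the threshold derived from the earlier primary screen, cut at about 5.5% in these data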
Of the large screens only hits and unclear results are named; the others gave an inactive call (follow-up assays come after a bar, where shown). Sampled rows, rich in hits. Any-hit rate of the full collection: about 4.8%.

Cc1ccc(C)c(S(=O)(=O)Nc2cc(SCC(=O)O)c(O)c3ccccc23)c1	none (no result: hcDAF12 agonist, DAX1 inh-1, ssDAF-12 act, SMARCA2 activ, hgDAF12 agonist)
Fc1cccc2sc(Nc3nc4cc5c(cc4s3)OCCO5)nc12	hcDAF12 agonist 10.1 | LXRb hcDAF ctr inactive | hcDAF12 ag 20.4
COc1ccccc1Cc1c(-c2ccc(C)cc2)nc2cc(C)c(Br)c(C)n12	hcDAF12 agonist 9.9, ssDAF-12 act 1.9, hgDAF12 agonist 12.2 (no result: DAX1 inh-2) | LXRb hcDAF ctr inactive | hcDAF12 ag 11.3
O=C(O)c1ccc(-n2nc(C(F)(F)F)cc2-c2cccs2)cc1	none
COc1ccc(Cc2c(-c3cccc(Cl)c3)nc3cc(C)c(Br)c(C)n23)c(C)c1	hcDAF12 agonist 6.9, ssDAF-12 act 2.0 (no result: DAX1 inh-2) | LXRb hcDAF ctr inactive | hcDAF12 ag inactive
CC(=O)c1sc(NC(=O)c2oc3ccc(F)cc3c2C)nc1C	hcDAF12 agonist 6.9 | LXRb hcDAF ctr inactive | hcDAF12 ag inactive
Cc1ccc2oc(-c3cccc(NC(=S)NC(=O)c4cccs4)c3)nc2c1	none
COc1ccc(NS(=O)(=O)c2cccc(C(=O)NN=C(C)c3ccco3)c2)cc1	none
C1=C2C[N+]3(CCCC3)CC2Cc2ccc3ccccc3c21 (stereo not given)	none
O=C(COC(=O)c1cccc(Cl)c1Cl)NCCN1C(=O)CSC1=O	hcDAF12 agonist 9.0 | LXRb hcDAF ctr inactive | hcDAF12 ag inactive
O=C(Nc1nc2c(s1)CN(Cc1ccccc1)CC2)C1CCCC1	none
COc1cc(NC(=O)COC(=O)CCOc2ccc(C)cc2)cc(OC)c1	none
O=C(CSc1ncccn1)Nc1ccc2c(c1)OCO2	none
CCn1ncc(/C=N/NC(=O)c2cc(Cl)ccc2OC)c1C	hcDAF12 agonist 8.3 | LXRb hcDAF ctr inactive | hcDAF12 ag inactive
Cn1cc(CNC(=O)c2ccc3nc(Cc4ccccc4F)oc3c2)cn1	none
CC1CCCN(CCCNC(=O)c2nn(C)c3c2CS(=O)(=O)c2ccccc2-3)C1 (stereo not given)	none
S=c1nc(-c2ccc(Br)cc2)[nH]c2ccccc12	hcDAF12 agonist 7.3 | LXRb hcDAF ctr inactive | hcDAF12 ag 9.0
O=C(NCc1cccs1)C(NS(=O)(=O)c1cccc2nsnc12)c1ccccc1 (stereo not given)	hcDAF12 agonist 7.1 | LXRb hcDAF ctr inactive | hcDAF12 ag inactive
CCOc1ccc(Br)cc1CNCCN1CCOCC1	hcDAF12 agonist 12.9 | LXRb hcDAF ctr inactive | hcDAF12 ag inactive
Nc1ccc(N=Nc2ccccc2)c2ccccc12	hcDAF12 agonist 8.2 | LXRb hcDAF ctr inactive | hcDAF12 ag inactive
O=C(c1ccccc1)C1Oc2ccccc2C2CC(c3cccs3)=NN12 (stereo not given)	hcDAF12 agonist 8.3 | LXRb hcDAF ctr inactive | hcDAF12 ag inactive
Cc1ccc(-c2nnn3c2nc(NC(C)C)c2ccccc23)cc1	hcDAF12 agonist 6.8 | LXRb hcDAF ctr inactive | hcDAF12 ag inactive
O=C(CNS(=O)(=O)c1cccs1)N1CCCCC1	none
O=C(Nc1ccc(Cl)cn1)c1ccc2ccccc2n1	hcDAF12 agonist 7.8, ssDAF-12 act 1.4 | LXRb hcDAF ctr inactive | hcDAF12 ag 16.7
O=C1CC(N(CCc2ccccc2)C(=S)Nc2cc(Cl)ccc2Cl)C(=O)N1c1c(Cl)cccc1Cl (stereo not given)	none
Cc1ccc(Nc2nc(CSc3nnc(-c4ccccc4C)n3C)cs2)cc1	hcDAF12 agonist 6.8 | LXRb hcDAF ctr inactive | hcDAF12 ag inactive
c1ccn(-c2ccc(-c3ccn[nH]3)cc2)c1	hcDAF12 agonist 10.5, ssDAF-12 act 2.2, hgDAF12 agonist 13.4 | LXRb hcDAF ctr inactive | hcDAF12 ag inactive
Cc1c(-c2nc(-c3ccc(C(F)(F)F)cc3)no2)n(C)oc1=O	hcDAF12 agonist 9.5 (no result: DAX1 inh-2) | LXRb hcDAF ctr inactive | hcDAF12 ag 7.9
Cc1cc2nc(-c3ccc(Cl)cc3)c(Cc3ccsc3)n2c(C)c1Br	hcDAF12 agonist 6.8, ssDAF-12 act 0.9 (no result: DAX1 inh-2) | LXRb hcDAF ctr inactive | hcDAF12 ag inactive
CCC(=O)c1ccc(OCC(=O)OC(C)C(=O)Nc2c(C)n(C)n(-c3ccccc3)c2=O)cc1 (stereo not given)	none
C#Cc1ccc2c(c1)COc1c3ccccc3nn1-2	hcDAF12 agonist 11.2, ssDAF-12 act 1.8, hgDAF12 agonist 12.3 | LXRb hcDAF ctr inactive | hcDAF12 ag 8.3
O=C(Nc1nc(-c2cccs2)c(-c2cccs2)s1)C1CCCC1	hcDAF12 agonist 8.1 | LXRb hcDAF ctr inactive | hcDAF12 ag inactive
O=C(CC(=O)c1ccncc1)c1ccccc1	none
COc1ccc(C(=O)/C=C/Nc2cc(C)ccn2)cc1	hcDAF12 agonist 10.2, hgDAF12 agonist 13.6 | LXRb hcDAF ctr inactive | hcDAF12 ag 10.8
Cc1cccc(N(CC(=O)NC2CCCCC2)C(=O)CCCC(=O)Nc2ccccn2)c1C	none
Oc1c(C=Nc2ccccc2Cl)[nH]c2ccccc12	hcDAF12 agonist 14.8, ssDAF-12 act 1.1, hgDAF12 agonist 13.6 | LXRb hcDAF ctr inactive | hcDAF12 ag 8.9
Nc1ccc2nc(CCCCc3nc4ccccc4[nH]3)[nH]c2c1	none
Cc1c(CCOC(=O)c2ccc([N+](=O)[O-])cc2)sc[n+]1CC(=O)c1ccccc1	none
O=C(COC(=O)C1CC2CCCC(C1)C2=O)Nc1ccc(Cl)cn1 (stereo not given)	none
NC(=O)[C@@H]1[C@@H]2C(=O)N(c3ccc(F)cc3)C(=O)[C@@H]2[C@H]2C=Cc3ccccc3N21	hcDAF12 agonist 7.5 (no result: DAX1 inh-2) | LXRb hcDAF ctr inactive | hcDAF12 ag inactive
O=C(Nc1ccc(OC(F)(F)F)cc1)c1ccc2ccccc2n1	hcDAF12 agonist 7.8 | LXRb hcDAF ctr inactive | hcDAF12 ag 7.7
Cc1csc(=O)n1CC(=O)OCC(=O)Nc1cc(Cl)ccc1[N+](=O)[O-]	hcDAF12 agonist 7.3 | LXRb hcDAF ctr inactive | hcDAF12 ag inactive
Cc1c(Cl)cccc1NC(=O)Cn1c(-c2ccc(F)cc2)noc1=O	none
CCOC(=O)Nc1ccc2c3c(cccc13)-c1ccccc1-2	hcDAF12 agonist 8.2, DAX1 inh-1 4.2 | LXRb hcDAF ctr inactive | hcDAF12 ag 7.7
CCSc1nnc(NC(=O)c2cc(C)oc2C)s1	none
CSc1ccc(C2c3[nH]c4ccccc4c3CCN2C(=O)c2ccnn2C)cc1 (stereo not given)	hcDAF12 agonist 10.4, ssDAF-12 act 2.0 | LXRb hcDAF ctr inactive | hcDAF12 ag 8.3
COc1ccc(Nc2ncnc3ccccc23)cc1	none
C/C(=N\NC(=O)c1nnn(-c2nonc2N)c1-c1ccc2c(c1)OCO2)c1cccs1	none
c1ccc(N2CC3CCc4ccccc4C3=N2)cc1 (stereo not given)	hcDAF12 agonist 12.2, ssDAF-12 act 1.4 | LXRb hcDAF ctr inactive | hcDAF12 ag 12.0
Cc1ccc(-n2c(SCC(=O)Nc3cccc4ccccc34)nnc2-c2cnccn2)cc1	none (no result: DAX1 inh-2)
